Source: PubChem
NR3A LBD binder: binders of NR3A ligand-binding domain, primary screen, biophysical, differential scanning fluorimetry, uHTS; Glutamate receptor ionotropic, NMDA 3A (GRIN3A) ligand-binding domain; NR3A LBD differential scanning fluorimetry, Tm shift; 0% = protein alone, 100% = glycine-bound protein; Tm shift relative to glycine control, % at 25 µM; 340,000 compounds, 2.5% hits;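 active = melting temperature shift of at least 10% of the positive control shift, at one fixed dose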
rCAG binder: binders of r(CAG) RNA repeats, primary screen, biochemical, fluorescence; r(CAG) RNA repeat, TO-PRO-1 dye displacement fluorescence; inhibition, % at 3 µM; 370,000 compounds, 1.3% hits; AID 651821, 2012;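 active = inhibition above the plate cutoff, the mean of all test compounds on that plate plus 3 SD, cut at about 35% in these data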;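 note: 0% = DMSO alone and 100% = 100 µM mitoxantrone as full dye displacement; higher means more dye released from RNA so lower well fluorescence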
proKLK7 act: proKLK7 zymogen activators, primary screen, biochemical, fluorescence intensity. activation, % at 7 µM. 370,000 compounds, 0.9% hits. purified proKLK7, EDANS-DABCYL substrate fluorescence; 100% is mature enzyme control, 0% vehicle. Kallikrein-7 (Homo sapiens), P49862;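 active = activation above the mean of all tested compounds plus 3 SD, computed per campaign excluding outliers beyond control limits, cut at about 13% in these data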
ADAM17 inh: ADAM17 inhibitors, primary screen, biochemical, QFRET | Disintegrin and metalloproteinase domain-containing protein 17 (Homo sapiens), P78536 | inhibition, % at 6.95 µM | recombinant ADAM17, EDANS/DABCYL FRET peptide cleavage | AID 720648, 2013 | 370,000 compounds, 0.83% hits;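 active = inhibition above the mean of compounds lying between control limits plus 3 SD, set per campaign, cut at about 8.5% in these data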;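 note: 0% = DMSO-only wells as the low control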
AHR act: AHR activators, primary screen, cell-based, luminescence, luciferase reporter, human | Aryl hydrocarbon receptor (Homo sapiens), P35869 | AHR-responsive luciferase reporter cells | activation, % at 5 µM | 320,000 compounds, 2.5% hits; in the data active = activation above about 47%;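 note: 0% = vehicle wells and 100% = reference agonist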
ADAM10 inh: human ADAM10 inhibitors, primary screen, biochemical, QFRET, HTS | Disintegrin and metalloproteinase domain-containing protein 10 (Homo sapiens), O14672 | 370,000 compounds, 0.62% hits | inhibition, % at 7 µM | AID 720582, 2013 | recombinant ADAM10, EDANS/DABCYL FRET peptide cleavage, 3 h;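 active = inhibition above a per-campaign cutoff equal to the mean of compounds falling between control-based bounds plus 3 SD, cut at about 20% in these data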;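 note: 0% = DMSO wells while the 100% control is not disclosed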
Target sequence (O14672 214-748 limits assumed): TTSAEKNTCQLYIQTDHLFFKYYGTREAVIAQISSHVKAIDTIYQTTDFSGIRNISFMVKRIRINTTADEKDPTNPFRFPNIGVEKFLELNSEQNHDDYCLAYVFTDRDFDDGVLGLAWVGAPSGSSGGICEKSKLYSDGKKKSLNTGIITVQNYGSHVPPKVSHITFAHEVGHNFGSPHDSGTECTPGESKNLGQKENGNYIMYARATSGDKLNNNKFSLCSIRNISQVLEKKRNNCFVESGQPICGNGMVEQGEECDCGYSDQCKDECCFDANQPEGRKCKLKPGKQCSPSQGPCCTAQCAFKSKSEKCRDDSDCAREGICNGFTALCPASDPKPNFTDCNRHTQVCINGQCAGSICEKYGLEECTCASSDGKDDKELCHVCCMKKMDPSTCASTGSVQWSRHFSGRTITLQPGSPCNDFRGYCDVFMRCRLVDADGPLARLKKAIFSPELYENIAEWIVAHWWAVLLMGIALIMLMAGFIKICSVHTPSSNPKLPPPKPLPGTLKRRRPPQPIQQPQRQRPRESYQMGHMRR
* = called active by the depositor; i = inactive; nt = not tested or not shown. Hits are enriched below; roughly 7% of the tested compounds scored in any of these assays.

SMILES	NR3A LBD binder	rCAG binder	proKLK7 act	ADAM17 inh	AHR act	ADAM10 inh
N=C1/C(=C\c2ccc(SCc3ccccc3)o2)C(=O)N=C2SC=NN12	-10	29	-1	-3	1	-27
Nc1nc(-c2ccco2)c(-c2ccco2)s1	-1	12	0	-6	7	-8
COc1cc2[nH]c(=S)nc(NCc3ccc(Cl)cc3)c2cc1OC	35*	3	-1	-9	20	-10
O=S(=O)(/N=C(\c1ccc(F)cc1)N1CCOCC1)c1ccccc1	nt	1	0	-1	nt	-1
O=C(NCc1ccco1)c1ccc(COCC(F)(F)C(F)F)cc1	2	41*	0	0	-1	6
Cc1ccc(NC(=O)c2nc[nH]c2C(=O)N2CCN(C(=O)OC(C)(C)C)CC2)cc1	12*	-5	-1	0	-10	1
C=CC[C@H](CC(=O)OC(C)(C)C)C(=O)OC[C@@H]1CCCN1C(=O)[C@@H](CC=C)CC(=O)NCCO	-3	-10	-1	-2	-2	-1
CCOC(=O)NN1C(=O)c2ccccc2NC1c1ccc(N(C)C)cc1 (stereo not drawn)	-1	-1	6	-152	1	-462
C[C@H]1[C@@H](OC(=O)Nc2cccc(C(F)(F)F)c2)CC[C@@]23CCCN2C(=O)CCC[C@@H]13	nt	nt	nt	0	nt	-9
Oc1[nH]c2c(Cl)cc(Cl)cc2c1N=NC(=S)NCC1CCCO1 (stereo not drawn)	-9	11	0	1	51*	5
CC(=O)N1CCC(=NNc2ccc(S(N)(=O)=O)cc2[N+](=O)[O-])CC1	-1	1	1	-4	2	1
NC(=O)c1ccsc1NC(=O)c1ccc([N+](=O)[O-])o1	-4	26	0	-5	6	-20
COC(=O)N1C(=O)[C@](Cc2ccccc2)(c2ccccc2)N1C(=O)OC	13*	4	1	0	3	2
Cc1nc2ccc(-c3nc4ccccc4o3)cc2[nH]1	-4	4	1	-43	-5	-131
CCOC(=O)N1CCN(C(=O)c2cc(COc3cccc(C(F)(F)F)c3)on2)CC1	25*	-9	0	-5	4	4
COc1ccccc1C(CNC(=O)c1ccc(NS(=O)(=O)c2ccc(F)c(C)c2)cc1)N(C)C (stereo not drawn)	10*	-4	0	3	7	7
Cc1cccc2cc(CN(C(=S)NCC(C)C)C3CCCC3)c(=O)[nH]c12	13*	-8	0	0	8	-10
COc1ccc(CNC(=O)O[C@H]2CC[C@@]34CCCN3C(=O)CCC[C@H]4[C@H]2C)cc1	nt	nt	nt	3	nt	4
COc1ccc(C(=O)N/C(N)=N/c2nc3ccccc3o2)cc1	0	1	0	-7	41	0
Cc1ccc(NC(=O)c2nc[nH]c2C(=O)NCCCNC(=O)c2[nH]cnc2C(=O)Nc2ccc(C)cc2)cc1	7	nt	nt	nt	-2	nt
C#CCNC(=O)C[C@H]1C[C@@]2(C(=O)OC)C(=C[C@H](C(C)C)O[C@@H]2C2CC2)N(CCC2=CCCCC2)C1=O	nt	4	1	0	nt	-3
CCC(CO)Oc1cc(NCc2ccc(Cl)cc2)c2ncn(C(C)C)c2c1 (stereo not drawn)	-5	-4	0	-9	12	-10
CSc1nc2[nH]c3c(c2c2nncn12)CC(C)(C)OC3	1	-1	0	-2	9	3
Cc1occc1C(=O)Nc1ccc(Br)cc1F	2	5	-1	1	25	7
COc1ccc2c(-c3cccnc3)cc(=O)[nH]c2c1	0	6	-1	-27	78*	-81
Cc1cc2c(cc1S(=O)(=O)N1CCN(c3ccccc3)CC1)OCC(=O)N2	4	2	0	-2	1	-2
CC1(C(=O)NCc2cccc(C(F)(F)F)c2)CCN1Cc1ccc2ccccc2c1 (stereo not drawn)	nt	-3	0	4	nt	12
COc1cc(NC(=O)COc2cc(C)cc3oc(=O)c(C)c(C)c23)cc(OC)c1OC	-1	2	0	-4	4	-3
